From publication PMC4336329 (PLoS ONE, 2015) come the findings set out here.

Hit rate of the full screen: of about 310,000 compounds, about 14,000 (4.5%) showed an effect of 50% or more. Effects have a minus sign here. What follows is part of a selection rich in strong results, with near analogues and random picks from the rest.
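Also: peak tail current of the secondary pulse compared with the same well before compound.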

In this experiment the target is human ether-à-go-go-related gene (hERG) potassium channel (human, UniProt Q12809). Kind of experiment: primary screen, population patch clamp on CHO cells stably expressing hERG; higher = less effect of the substance.
human ether-à-go-go-related gene (hERG) potassium channel, sequence (Q12809 whole entry, looked up): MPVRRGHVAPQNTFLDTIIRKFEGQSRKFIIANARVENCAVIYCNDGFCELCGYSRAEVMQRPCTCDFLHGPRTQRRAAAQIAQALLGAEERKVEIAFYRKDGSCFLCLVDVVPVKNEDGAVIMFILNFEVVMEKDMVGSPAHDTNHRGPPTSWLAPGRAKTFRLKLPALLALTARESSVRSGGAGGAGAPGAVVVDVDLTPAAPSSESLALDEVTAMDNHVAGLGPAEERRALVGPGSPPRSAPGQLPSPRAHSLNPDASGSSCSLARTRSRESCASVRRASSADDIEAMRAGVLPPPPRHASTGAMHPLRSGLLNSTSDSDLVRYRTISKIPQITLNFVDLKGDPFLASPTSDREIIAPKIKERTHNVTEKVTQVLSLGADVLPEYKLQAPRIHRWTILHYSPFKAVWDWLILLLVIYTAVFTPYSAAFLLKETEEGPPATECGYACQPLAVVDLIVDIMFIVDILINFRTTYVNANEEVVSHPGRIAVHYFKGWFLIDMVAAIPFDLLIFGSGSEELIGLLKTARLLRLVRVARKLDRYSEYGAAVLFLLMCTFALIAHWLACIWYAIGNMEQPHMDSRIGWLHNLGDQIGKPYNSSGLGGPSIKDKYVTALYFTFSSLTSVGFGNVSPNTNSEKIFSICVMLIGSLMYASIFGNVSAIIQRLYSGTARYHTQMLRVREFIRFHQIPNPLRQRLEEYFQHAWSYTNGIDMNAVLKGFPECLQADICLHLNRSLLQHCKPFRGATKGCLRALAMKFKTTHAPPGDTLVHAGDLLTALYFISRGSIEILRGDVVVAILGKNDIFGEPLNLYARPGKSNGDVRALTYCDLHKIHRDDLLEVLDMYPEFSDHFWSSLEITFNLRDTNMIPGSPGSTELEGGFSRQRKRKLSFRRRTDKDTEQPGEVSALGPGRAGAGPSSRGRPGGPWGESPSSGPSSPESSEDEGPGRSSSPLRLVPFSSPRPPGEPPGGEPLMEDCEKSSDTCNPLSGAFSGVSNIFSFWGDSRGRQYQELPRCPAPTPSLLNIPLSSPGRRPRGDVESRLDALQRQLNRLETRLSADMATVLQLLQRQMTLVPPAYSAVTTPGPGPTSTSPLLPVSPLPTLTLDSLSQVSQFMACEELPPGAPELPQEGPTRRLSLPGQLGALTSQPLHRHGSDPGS
Take `CN(C)c1ccc(CNc2ccc3c(c2)ncn3C(C)(C)C)cc1`: the “hERG current change (%, negative = inhibition) at 10uM” value is given as -27.2%. Consider `CSc1nnc2c(n1)OC(c1cccn1C)N(C(C)=O)c1ccccc1-2` (stereo not shown), for which the “hERG current change (%, negative = inhibition) at 10uM” value is given as -10.1%.

With `CN(C)CCCNS(=O)(=O)c1cc(Cl)c(Cl)cc1Cl`, the “hERG current change (%, negative = inhibition) at 10uM” value was -27.8%. Turning to `CC(C)Cc1n[nH]c(=O)[nH]1`, the “hERG current change (%, negative = inhibition) at 10uM” value is -6.31%.

Consider `CCc1nnc(NC(=O)CSc2nnc(-c3cccnc3)n2CCc2ccccc2)s1`, for which the “hERG current change (%, negative = inhibition) at 10uM” value was found to be -2.07%. Turning to `CC(C)CC1c2[nH]c3ccccc3c2CCN1CCCn1cccn1` (stereo not shown), the “hERG current change (%, negative = inhibition) at 10uM” value was -63.1%.

For `COc1c2c(nc3occc13)C(CC=C(C)C)(OC)C(O)CC2` (stereo not shown), the “hERG current change (%, negative = inhibition) at 10uM” value was 5.5%.

Take `O=C(C1CCCC1)N1CCC(CC2CC(c3cccc(Br)c3)=NO2)(C(=O)NCC2CCCCC2)CC1` (stereo not shown): the “hERG current change (%, negative = inhibition) at 10uM” value is -49.9%.

For the compound `Nc1nc(CN2CCN(c3ccccc3)CC2)nc(Nc2ccc(Cl)cc2)n1`, the “hERG current change (%, negative = inhibition) at 10uM” value is -76%. As to `CS(=O)(=O)Nc1ccc(C(=O)NC2CCCCC2)cc1`, the “hERG current change (%, negative = inhibition) at 10uM” value is on record as -0.845%. With `CC(=O)Nc1ccc(S(=O)(=O)NCC2CCC(C(=O)NCCCN(C)Cc3ccccc3)CC2)cc1` (stereo not shown), the “hERG current change (%, negative = inhibition) at 10uM” value is 6.98%. The value for `Cc1cc2c(cc1S(=O)(=O)Nc1c(C)cccc1C)n(C)c(=O)c(=O)n2C` was -0.831%; that for `O=C(NCCc1ccc(F)cc1)Nc1ccc([N+](=O)[O-])cc1` was -12%. As to `COc1cc(OC)cc(C(=O)N2CCN(C(=O)COc3ccc4ccccc4c3)CC2)c1`, the “hERG current change (%, negative = inhibition) at 10uM” value was -64.8%.

As for `O=C(COc1ccccc1)N1CCN(Cc2c[nH]c3ccccc23)CC1`, the “hERG current change (%, negative = inhibition) at 10uM” value was -47.4%. Regarding `CCOc1ccc2nc(SC3CC(=O)N(c4ccc(C)cc4)C3=O)sc2c1` (stereo not shown), the “hERG current change (%, negative = inhibition) at 10uM” value is listed as -6.29%. As for `CN(C)CCN(C(=O)C1CCCCC1)c1nc2cc3c(cc2s1)OCO3.Cl`, the “hERG current change (%, negative = inhibition) at 10uM” value stood at -9.7%. The value for `Cc1ccc(S(=O)(=O)NNC(=O)c2cnn(-c3ccccc3)c2-n2cccc2)cc1` was -15%; that for `COc1ccc(N2CCN(C3CC(=O)N(C)C3=O)CC2)cc1` (stereo not shown) was 17.4%. As to `Cc1cccn2c(=O)c3cc(C(=O)NCc4ccco4)c(=N)n(C4CCCC4)c3nc12`, the “hERG current change (%, negative = inhibition) at 10uM” value is -78.8%.

Turning to `O=C(COC(=O)c1ccncc1)Nc1cc(Cl)ccc1Cl`, the “hERG current change (%, negative = inhibition) at 10uM” value is reported as 6.07%.

For the compound `N#CC1=C(N)N(c2ccccc2)C(c2cccc([N+](=O)[O-])c2)C1(C#N)C#N` (stereo not shown), the “hERG current change (%, negative = inhibition) at 10uM” value is -29.6%. With `C/C=C(\C)CN1CCCC(CO)(Cc2ccccc2)C1` (stereo not shown), the “hERG current change (%, negative = inhibition) at 10uM” value is recorded as 10.4%. For the compound `Nc1nc(COC(=O)C2CC(=O)N(Cc3ccccc3)C2)nc(Nc2ccccc2)n1` (stereo not shown), the “hERG current change (%, negative = inhibition) at 10uM” value is -51.9%.

Take `Cn1cnc([N+](=O)[O-])c1Sc1ccc([N+](=O)[O-])cc1`: the “hERG current change (%, negative = inhibition) at 10uM” value is listed as -62.1%. With `COc1cccc(C(=O)Nc2ncc3c(n2)CC(c2ccc(OC)cc2OC)CC3=O)c1` (stereo not shown), the “hERG current change (%, negative = inhibition) at 10uM” value stood at -17.3%. Consider `Cc1cc(N2CCC(C)CC2)nc2cccc(O)c12`, for which the “hERG current change (%, negative = inhibition) at 10uM” value was -28.7%. In the case of `Cc1cc(N=Nc2ccc(Cl)cc2)cc(CN2CCOCC2)c1O` it was 11.6%. As to `O=C(NCCc1ccccc1)c1cnc2ccccn2c1=O`, the “hERG current change (%, negative = inhibition) at 10uM” value is -12%. In the case of `Cl.OCCNc1nc(Nc2cccc(O)c2)nc2ccccc12` it was -23.8%; in that of `O=c1cnc2ccccc2n1Cc1ccc(Br)cc1`, 0.175%. With `O=C(Nc1ccc(N2CCN(C(=O)c3cccs3)CC2)cc1)c1ccc([N+](=O)[O-])o1`, the “hERG current change (%, negative = inhibition) at 10uM” value was -25.5%. With `C#CCOc1c(Cl)cc(/C=N/O)cc1OC`, the “hERG current change (%, negative = inhibition) at 10uM” value is 4.04%. The value for `CCNc1nc2c(c(=O)n(C)c(=O)n2C)n1Cc1ccc(Cl)cc1` was -7.07%; that for `COc1ccc(C(CNC(=O)COc2ccc(F)cc2Cl)N2CCCCC2)cc1` (stereo not shown) was -8.7%. The value for `CCc1ccc(NC(=O)C2CCN(S(=O)(=O)c3ccc4[nH]c(=O)ccc4c3)CC2)cc1` was 3.6%. Consider `CN(CC(=O)Nc1ccccc1C(F)(F)F)C(=O)c1ccc(-c2ccc(Cl)cc2)o1`, for which the “hERG current change (%, negative = inhibition) at 10uM” value was determined as -13.7%. The value for `O=C1CCC(=O)N1c1ccc(-c2nc3ccccc3s2)cc1` was 16%; that for `N=c1c(S(=O)(=O)c2ccccc2)cc2c(=O)n3ccccc3nc2n1Cc1ccco1` was -18.9%. Consider `Cc1cc(C(=O)NNC(=O)c2sccc2C)c(C)o1`, for which the “hERG current change (%, negative = inhibition) at 10uM” value is 7.27%. The value for `O=C(NCc1ccccc1)C1C(=O)N(Cc2ccccc2)C(=O)C1C1(O)CCCC1` (stereo not shown) was 2.87%; that for `O=C(CN1CCN(C(c2ccccc2)c2ccccc2)CC1)N1N=CCC1c1ccccc1` (stereo not shown) was -50.1%. In the case of `Cc1ccc(S(=O)(=O)N2CCN(CCNC(=O)C(=O)NCc3ccccc3)CC2)cc1` it was 5.65%; in that of `CC1CCC2(CC1)NC(=O)N(Cc1cccc(C(F)(F)F)c1)C2=O` (stereo not shown), 12.9%.

Take `COc1ccccc1CNC(=O)COc1ccc(C)nc1[N+](=O)[O-]`: the “hERG current change (%, negative = inhibition) at 10uM” value is 18.3%. In the case of `Cc1ccc(NC(=S)N(CCN(C)C)Cc2cccs2)cc1` it was -19.3%.

On to `COc1cc(C)cc(CN2CCC(Cc3ccccc3)CC2)c1O`, for which the “hERG current change (%, negative = inhibition) at 10uM” value was -52.2%. In the case of `CCc1c(C(=O)NCCc2cccc(C)c2)[nH]c(C)c1C(C)=O` it was 12.2%. In the case of `O=C(O)c1cccc(OS(=O)(=O)c2cc(Br)ccc2Br)c1` it was -9.65%. With `O=[N+]([O-])c1ccc(CNc2cccc(F)c2)s1`, the “hERG current change (%, negative = inhibition) at 10uM” value is on record as -32.3%. For the compound `O=C(O)C1Sc2[nH]c(=O)sc2C2c3cc(Cl)ccc3OC(=O)C12` (stereo not shown), the “hERG current change (%, negative = inhibition) at 10uM” value was found to be 14.5%. The value for `CC1CCCCC1NC(=O)c1nnc(Cc2ccc(Cl)cc2)o1` (stereo not shown) was -9.72%; that for `Cc1ccc(/C=C/C(=O)NCc2ccccn2)o1` was -26.4%; that for `CCCn1c(NCc2cccc(OC)c2OC)nc2ccccc21` was -13.9%. As for `COc1ccc(N(CC(=O)NCc2ccccc2Cl)S(=O)(=O)c2c(C)n[nH]c2C)cc1`, the “hERG current change (%, negative = inhibition) at 10uM” value was 2.87%. In the case of `OCC1(Cc2ccccc2)CCN(C2CCN(c3ccc(F)c(F)c3)CC2)CC1` it was -112%; in that of `CCc1ccc(-c2cn3nc(C)c(C)nc3n2)cc1`, -50.8%.

As for `CSc1ccc(CN(C)CC(=O)NC(=O)NC(C)(C)C)cc1`, the “hERG current change (%, negative = inhibition) at 10uM” value was -3.83%.

Turning to `C=CCNC(=O)CN1CCC(c2nc3ccccc3[nH]2)CC1`, the “hERG current change (%, negative = inhibition) at 10uM” value was 7.7%. For `COc1ccc2nc(NC(=O)CSc3nnc4n3C(C)(C)Cc3ccccc3-4)sc2c1`, the “hERG current change (%, negative = inhibition) at 10uM” value was determined as 0.248%. In the case of `COc1ccc(COC(=O)C2CC(=O)N(Cc3ccccc3)C2)cc1` (stereo not shown) it was -34.1%; in that of `COc1cc(CNc2ccccc2)c([N+](=O)[O-])cc1OC.O=C(O)C(=O)O`, -3.72%; in that of `CN(CC(=O)Nc1ccc(Cl)c(C(F)(F)F)c1)Cc1cc(=O)n2ccsc2n1`, -82.8%. Turning to `O=C(NC(=S)Nc1ccccc1C(=O)O)c1cncc(Br)c1`, the “hERG current change (%, negative = inhibition) at 10uM” value was 23%.

Consider `COc1ccc(CNC(=O)C(c2ccco2)N(Cc2cccs2)C(=O)Cc2cccs2)cc1` (stereo not shown), for which the “hERG current change (%, negative = inhibition) at 10uM” value amounted to 10.6%. As to `COc1ccc(CCN(C)C2CC(=O)N(c3ccccc3)C2=O)cc1OC` (stereo not shown), the “hERG current change (%, negative = inhibition) at 10uM” value is given as -5.77%. The value for `N#CCCn1cc(C(=O)Nc2ccc([N+](=O)[O-])cc2)c(-c2ccccc2)n1` was -80.1%.

As to `COc1ccc(-c2[nH]ncc2CN2CCSCC2)c(OC)c1`, the “hERG current change (%, negative = inhibition) at 10uM” value worked out at 14.7%.

For the compound `Cc1cc(/C=C(\C#N)C(=O)NCc2ccco2)c(C)n1-c1cccnc1`, the “hERG current change (%, negative = inhibition) at 10uM” value was -23.2%. The value for `CCCOc1ccc(/C(O)=C2/C(=O)C(=O)N(CCCOC)C2c2cccnc2)cc1` (stereo not shown) was -5.91%; that for `CCc1ccc(NC(=O)C(=O)NCCN2CCN(S(C)(=O)=O)CC2)cc1` was 20.5%.

For the compound `CCn1c2ccc(C)cc2c2nnc(SCCN3CCOCC3)nc21`, the “hERG current change (%, negative = inhibition) at 10uM” value is -13.8%. On to `CN(C)CCNC(=O)c1ccc2c(c1)N(Cc1ccc(F)cc1)CCS2`, for which the “hERG current change (%, negative = inhibition) at 10uM” value is -32.8%.

As to `CN1CCC(=NNC(=O)COc2ccc(Cl)cc2)CC1`, the “hERG current change (%, negative = inhibition) at 10uM” value came to 17.4%. In the case of `COc1ccc(-c2cc(C3CCN(c4ncccc4[N+](=O)[O-])CC3)[nH]n2)cc1` it was -5.85%.

Turning to `CCOc1ccc(CN2CCCC(N3CCN(c4ccc(OC)cc4)CC3)C2)cc1` (stereo not shown), the “hERG current change (%, negative = inhibition) at 10uM” value is -64%. The value for `CCOC(=O)N1CCN(C(=O)c2ccc(NC(=O)c3ccc(C)cc3)cc2)CC1` was -13.3%; that for `COC(=O)C(C)Oc1ccc2c3c(c(=O)oc2c1)CCCCC3` (stereo not shown) was -59.2%.

Turning to `Cc1ccc(-n2[nH]c(C)c(C=NCc3ccncc3)c2=O)cc1`, the “hERG current change (%, negative = inhibition) at 10uM” value is -54.5%. The value for `O=C(CNC(=O)c1ccc(OC(F)F)cc1)Nc1cccc(S(=O)(=O)N2CCCC2)c1` was -70.3%; that for `Cc1ccnc(NC(=O)C2CCCN(c3ncnc4c3nc3n4CCCCC3)C2)c1` (stereo not shown) was -45.6%. Consider `COc1cc(-c2noc(CCCC(=O)NCc3ccco3)n2)cc(OC)c1OC`, for which the “hERG current change (%, negative = inhibition) at 10uM” value was found to be -12.1%. The value for `COc1cc(C2(O)CCCCC2C)cc(OC)c1OC` (stereo not shown) was 15.9%; that for `CCN(CC)c1ccc(CNc2ccc3c(c2)ncn3C(C)(C)C)cc1` was 1.91%; that for `COc1ccc(NC(=O)CCNS(=O)(=O)c2cc(Br)cnc2N)c(OC)c1` was 8.51%.
